We go through 21 compounds from PubChem BioAssay (Tox21).

Values joined by “and” are separate entries in the source; they are usually repeats but may differ in a detail not shown here. Equal entries are not always repeated. Records with an inconclusive call do not appear. Some compounds were tested as several samples or in several runs, with calls that do not always agree. Active and inactive are the calls of the source. The call rests on the fitted dose curve; in most records, active means well fitted curve in the direction sought with a large enough effect in the repeat runs; inconclusive means weak or mixed curves; inactive means no such curve, though single readings can be large; an effect the other way counts as inactive or inconclusive.
On the % scale 0 is the no-effect control and ±100 the full control effect.

A short description of one assay: qHTS assay to identify small molecule antagonists of the retinoic acid receptor (RAR) signaling pathway (AID 1159552; further: nearly all actives have a fitted effect of over 50% in size; further: potency means the concentration at half of the fitted maximal effect). The following applies: C3RL4 RARE luciferase reporter, retinol-stimulated, 6 h; series mostly up to 92.4 µM; activity, negative = inhibition: at the top concentration. The procedure, abridged:
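Using a RARE-driven luciferase construct in C3RL4 cells, retinol at 1 uM final provided the agonist stimulus while compounds were co-applied. After 6 hours at 37 C, luminescence was recorded to flag inhibitors of retinol signaling.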
Take `COc1ccc(C(=O)c2ccccc2O)c(O)c1`: the Potency result is “inactive”. In the case of `C=C[C@@]1(C)CC(=O)[C@]2(O)[C@@]3(C)[C@@H](O)CCC(C)(C)[C@@H]3[C@H](O)[C@H](OC(C)=O)[C@@]2(C)O1`, the “activity, negative = inhibition” value was -20.2% [at 42.5 µM] (inactive). Turning to `C=CCOC(=O)C(=C)C`, the Potency entry was “inactive”. On the same count and under the same terms, for `O=C1OC2(c3ccccc31)c1cc(I)c(O)c(I)c1Oc1c2cc(I)c(O)c1I` the value was 34.8 µM (active) and inactive.

In the case of `IC(I)I`, the “activity, negative = inhibition” value is -4.78% (inactive). On to `FC(F)(F)C(Cl)Br` (stereo not drawn), for which the Potency entry is “inactive”.

For `CCCCCCCC/C=C\CCCCCCCC(=O)O`, the “activity, negative = inhibition” value was 0.467% (inactive).

Consider `CC(=O)[C@@]1(O)CC[C@H]2[C@@H]3C[C@H](C)C4=CC(=O)C=C[C@]4(C)[C@@]3(F)[C@@H](O)C[C@@]21C`, for which the “activity, negative = inhibition” value is -2.08% (inactive). On to `c1ccc2cc3ccccc3cc2c1`, for which the Potency result was “inactive”. The same measure, in the same setting: for `Nc1ccc(O)c(N)c1` the value was “inactive”.

Regarding `CN(Cc1cnc2nc(N)nc(N)c2n1)c1ccc(C(=O)N[C@@H](CCC(=O)O)C(=O)O)cc1`, the Potency result was “inactive”.

Take `CC(C)(C)c1cccc(C(C)(C)C)c1O`: the “activity, negative = inhibition” value was -6.55% (inactive). On to `OCCNCCO`, for which the Potency result was “inactive”. With `C[C@]12CC[C@@H]3c4ccc(O)cc4CC[C@H]3[C@@H]1CC[C@H]2O`, the Potency result was “inactive and 27.3 µM (active)”.

The nature of another assay: qHTS assay to identify small molecule agonists of the retinoic acid receptor (RAR) signaling pathway (AID 1159553). The following applies: C3RL4 RARE luciferase reporter, agonist, 6 h; activation: at 73.3 µM (top of the series) unless noted. The procedure, abridged:
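Cell line C3RL4, RARE luciferase reporter. Treatment: compounds in DMSO, 6 hr, 37 C, 5% CO2, after overnight plating. Detection: luminescence, 30 min RT after reagent.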
As to `C=C[C@@]1(C)CC(=O)[C@]2(O)[C@@]3(C)[C@@H](O)CCC(C)(C)[C@@H]3[C@H](O)[C@H](OC(C)=O)[C@@]2(C)O1`, the Potency entry was “inactive”. For the compound `OC[C@@H](O)[C@@H](O[C@@H]1O[C@H](CO)[C@H](O)[C@H](O)[C@H]1O)[C@H](O)[C@@H](O)CO`, the Potency entry was “inactive”. Still for that read-out and setting: for `Nc1cc([N+](=O)[O-])ccc1C(=O)O` the value was “inactive”. Same read-out and setting: for `IC(I)I` the value was “inactive”. As for `Nc1ccc(O)c(N)c1`, the “activation” value is 3.66% (inactive). On to `CN(Cc1cnc2nc(N)nc(N)c2n1)c1ccc(C(=O)N[C@@H](CCC(=O)O)C(=O)O)cc1`, for which the Potency entry is “inactive”. With `Cc1ccc(C(C)(C)C)cc1`, the activation was 0.0823% [at 94.8 µM] (active). On to `OCCNCCO`, for which the “activation” value was -0.0319% (inactive).

Turning to `C=C[Si](OCCOC)(OCCOC)OCCOC`, the Potency entry was “inactive”. On the same count and under the same terms, for `C[C@]12CC[C@@H]3c4ccc(O)cc4CC[C@H]3[C@@H]1CC[C@H]2O` the value was “inactive”. Still for that read-out and setting: for `C[C@]12CC[C@@H]3c4ccc(O)cc4CC[C@H]3[C@@H]1CC[C@@H]2O` the value was “inactive”.

A short description of the next assay: qHTS assay to identify small molecule antagonists of the estrogen related receptor (ERR) signaling pathway - cell viability counter screen (AID 1224818). Conditions: ERR reporter cell line viability counter screen; series mostly up to 46.1 µM; viability change, negative = cytotoxic: at the top concentration. The procedure, abridged:
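Here, ERR cells are plated at 2,000 cells per well, allowed 6 h to attach, and treated with compounds in DMSO for 17.5 h at 37 C. CellTiter-Fluor is then added and fluorescence read after 30 min.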
Regarding `CC1(C)NC(=O)N(c2ccc([N+](=O)[O-])c(C(F)(F)F)c2)C1=O`, the “viability change, negative = cytotoxic” value was -12.2% (inactive). Still for that read-out and setting: for `O=C(O)COCCN1CCN(C(c2ccccc2)c2ccc(Cl)cc2)CC1` (stereo not drawn) the value was 9.99% (inactive). As to `CN(Cc1cnc2nc(N)nc(N)c2n1)c1ccc(C(=O)N[C@@H](CCC(=O)O)C(=O)O)cc1`, the “viability change, negative = cytotoxic” value was -9.84% (inactive). With `C[C@]12CC[C@@H]3c4ccc(O)cc4CC[C@H]3[C@@H]1CC[C@@H]2O`, the “viability change, negative = cytotoxic” value was -13.4% (inactive).

Another assay can be described thus: qHTS assay to identify small molecule antagonists of the estrogen related receptor signaling pathway with the pleiotropic PPARgamma coactivator (PGC) cell viability counter screen (AID 1224822). The following applies: ERR/PGC reporter cell line viability counter screen; series mostly up to 46.1 µM; viability change, negative = cytotoxic: at the top concentration. The method in brief: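 qHTS format, DMSO compound stocks pin-transferred onto PGC/ERR cells 6 h after plating; 17.5 h exposure at 37 C, then CellTiter-Fluor fluorescence.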
With `CC1(C)NC(=O)N(c2ccc([N+](=O)[O-])c(C(F)(F)F)c2)C1=O`, the “viability change, negative = cytotoxic” value is 1.89% (inactive). As for `O=C(O)COCCN1CCN(C(c2ccccc2)c2ccc(Cl)cc2)CC1` (stereo not drawn), the “viability change, negative = cytotoxic” value was 11.2% (inactive). The same measure, in the same setting: for `CN(Cc1cnc2nc(N)nc(N)c2n1)c1ccc(C(=O)N[C@@H](CCC(=O)O)C(=O)O)cc1` the value was -4.1% (inactive). The same measure, in the same setting: for `C[C@]12CC[C@@H]3c4ccc(O)cc4CC[C@H]3[C@@H]1CC[C@@H]2O` the value was -21% (inactive).
